Laboratory results taken from the supplement of paper PMC3334620.
Whole data set: some 33,000 sequences, median “E-score (-0.5 to 0.5)” near -0.0034, cut for the highest 2% near 0.25. For the sample, the highest values were picked, then their nearest neighbours and some sequences at random.

Each sequence was assayed against T1, Yap3 (UniProt P38749) (assay: PBM E-score (8-mer binding enrichment) (E-score (-0.5 to 0.5)); higher = stronger / more preferred TF binding). Details: protein concentration: 100 nM; construct: GST-full length.
T1 sequence: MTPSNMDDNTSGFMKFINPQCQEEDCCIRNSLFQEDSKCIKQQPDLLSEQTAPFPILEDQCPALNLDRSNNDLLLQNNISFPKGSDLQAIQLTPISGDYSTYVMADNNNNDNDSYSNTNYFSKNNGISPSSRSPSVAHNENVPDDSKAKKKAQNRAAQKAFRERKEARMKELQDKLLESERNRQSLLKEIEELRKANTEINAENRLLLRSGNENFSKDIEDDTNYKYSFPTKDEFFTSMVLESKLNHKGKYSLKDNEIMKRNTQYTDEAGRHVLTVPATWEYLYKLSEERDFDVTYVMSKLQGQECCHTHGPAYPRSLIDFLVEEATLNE
Procedure, shortened: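 Yeast transcription factors carrying a GST tag, as full-length proteins or DNA-binding domains, were produced by PURExpress in vitro transcription/translation. About 100-200 nM protein was applied to universal all-10-mer Agilent arrays, double-stranded by primer extension on fresh or once-stripped slides. Bound protein was detected with fluorescent anti-GST, and scans were normalised with masliner. The Universal PBM Analysis Suite gave each ungapped eight-base word, pooled with its reverse complement, an E-score, a modified Wilcoxon-Mann-Whitney statistic.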
For AAGGCTTA, the “PBM E-score” value was 0.0457.
With CTTATATA the “PBM E-score” value was 0.315.
In the case of ACTATTCG, the “PBM E-score” value is reported as 0.231.
For AATCATGA, the “PBM E-score” value was 0.275.
AATATGAC was tested, and the “PBM E-score” value was 0.223.
With CACGAAAA the “PBM E-score” value was 0.176.
With AAGTAAAT the “PBM E-score” value was 0.26.
In the case of ACACTTGC, the “PBM E-score” value is reported as 0.0282.
With AATCGACC the “PBM E-score” value was -0.00549.
In the case of ATTATGCA, the “PBM E-score” value is reported as 0.0948.
With AAATTCGT the “PBM E-score” value was 0.312.
AAAATATC was tested, and the “PBM E-score” value was 0.257.
With ATGCGCAT the “PBM E-score” value was 0.315.
For GACAAATA, the “PBM E-score” value was 0.299.
For ATATACTC, the “PBM E-score” value was 0.126.
ATAATTCG was tested, and the “PBM E-score” value was 0.242.
For TAATAATA, the “PBM E-score” value was 0.373.
AACGCGCC was tested, and the “PBM E-score” value was -0.0619.
With CTACAAAA the “PBM E-score” value was 0.0817.
AACATTAC was tested, and the “PBM E-score” value was 0.149.
In the case of CTCGTCGA, the “PBM E-score” value is reported as -0.0244.
In the case of ACTTAGTG, the “PBM E-score” value is reported as -0.0604.
GACGCTGC was tested, and the “PBM E-score” value was -0.0366.
ACTGGACC was tested, and the “PBM E-score” value was -0.196.
In the case of GTAGTTTA, the “PBM E-score” value is reported as 0.203.
For ACGTAAAA, the “PBM E-score” value was 0.198.
In the case of ACGATTTA, the “PBM E-score” value is reported as 0.312.
TTTATAAA was tested, and the “PBM E-score” value was 0.277.
With CCATTTGA the “PBM E-score” value was -0.0292.
With GGCATATA the “PBM E-score” value was 0.268.
With ATTACTCA the “PBM E-score” value was 0.299.
With AGTAATTC the “PBM E-score” value was 0.235.
In the case of AAAACTAT, the “PBM E-score” value is reported as 0.182.
ATAATCAA was tested, and the “PBM E-score” value was 0.139.
For GTTAGTGA, the “PBM E-score” value was 0.0844.
For AATATCTG, the “PBM E-score” value was 0.084.
In the case of AATTATCC, the “PBM E-score” value is reported as 0.133.
For TATAGATA, the “PBM E-score” value was 0.0759.
With ATTGGGCA the “PBM E-score” value was -0.0331.
In the case of ACACTGAT, the “PBM E-score” value is reported as 0.0678.
With GTGCTTTA the “PBM E-score” value was 0.121.
With AATTTCGA the “PBM E-score” value was -0.00117.
TAGCGGAA was tested, and the “PBM E-score” value was -0.00131.
In the case of CTATACTA, the “PBM E-score” value is reported as 0.16.
In the case of AATCTCAA, the “PBM E-score” value is reported as 0.134.
For ATTGTATA, the “PBM E-score” value was 0.298.
ATTTTTTA was tested, and the “PBM E-score” value was 0.255.
For AAGATACA, the “PBM E-score” value was 0.262.
For CCTACCCG, the “PBM E-score” value was -0.174.
AATTTAGT was tested, and the “PBM E-score” value was 0.21.
AATACACC was tested, and the “PBM E-score” value was 0.272.
In the case of CGTAATAG, the “PBM E-score” value is reported as 0.314.
In the case of ACAAAGAA, the “PBM E-score” value is reported as 0.257.
In the case of CATTATCG, the “PBM E-score” value is reported as 0.129.
In the case of ATTATTCA, the “PBM E-score” value is reported as 0.277.
With CAATTCCA the “PBM E-score” value was -0.102.
In the case of CACTATAA, the “PBM E-score” value is reported as -0.00697.
With CTGAAATA the “PBM E-score” value was 0.165.
For CGTGTGTA, the “PBM E-score” value was 0.172.
CAATAACA was tested, and the “PBM E-score” value was 0.0825.
For TGTATTAA, the “PBM E-score” value was 0.126.
For ATTACAAT, the “PBM E-score” value was 0.125.
In the case of CTCCAGGC, the “PBM E-score” value is reported as -0.0968.
ATTTTACA was tested, and the “PBM E-score” value was 0.145.
CATACGAC was tested, and the “PBM E-score” value was 0.0835.
In the case of GATTACTA, the “PBM E-score” value is reported as 0.225.
In the case of ATTACGCA, the “PBM E-score” value is reported as 0.233.
For GAGTCATC, the “PBM E-score” value was -0.00184.
AATCGGGA was tested, and the “PBM E-score” value was 0.0297.
With CCACCATC the “PBM E-score” value was -0.238.
GCATCATA was tested, and the “PBM E-score” value was 0.193.
In the case of AACGATAG, the “PBM E-score” value is reported as 0.116.
With ACTAAGTG the “PBM E-score” value was -0.00977.
AGCATGAC was tested, and the “PBM E-score” value was -0.037.
In the case of AAAATGGG, the “PBM E-score” value is reported as -0.0559.
TATAATGA was tested, and the “PBM E-score” value was 0.136.
In the case of CTCGAGAC, the “PBM E-score” value is reported as 0.124.
In the case of AATTATAA, the “PBM E-score” value is reported as 0.224.
In the case of CCCAGCAC, the “PBM E-score” value is reported as -0.123.
In the case of CCAACATC, the “PBM E-score” value is reported as -0.011.
With ACCCAGAA the “PBM E-score” value was 0.158.
In the case of ATATACAA, the “PBM E-score” value is reported as 0.322.
With AGTCGACA the “PBM E-score” value was 0.0995.
AGGCAGAA was tested, and the “PBM E-score” value was -0.0515.
For GGCATCGA, the “PBM E-score” value was -0.125.
For ACGCTCAC, the “PBM E-score” value was -0.0296.
